Measurements taken from PubChem BioAssay AID624481 (The Scripps Research Institute Molecular Screening Center, 2012).
Calls of active or inactive are those of the source. No stated cut-off is given here; in the data, active means inhibition above about 50%; inactive means the rest.

biological target: Prolyl endopeptidase-like (Mus musculus) (UniProt Q8C167); experiment: mouse PREPL enzyme inhibition by screening hits – biochemical, gel-based competitive ABPP, fluorescence, HTS hits, PREPL inhibitor project (AID 624481); conditions: purified mouse PREPL, at 20 µM, active compounds read high
Sequence (Q8C167 whole entry, looked up): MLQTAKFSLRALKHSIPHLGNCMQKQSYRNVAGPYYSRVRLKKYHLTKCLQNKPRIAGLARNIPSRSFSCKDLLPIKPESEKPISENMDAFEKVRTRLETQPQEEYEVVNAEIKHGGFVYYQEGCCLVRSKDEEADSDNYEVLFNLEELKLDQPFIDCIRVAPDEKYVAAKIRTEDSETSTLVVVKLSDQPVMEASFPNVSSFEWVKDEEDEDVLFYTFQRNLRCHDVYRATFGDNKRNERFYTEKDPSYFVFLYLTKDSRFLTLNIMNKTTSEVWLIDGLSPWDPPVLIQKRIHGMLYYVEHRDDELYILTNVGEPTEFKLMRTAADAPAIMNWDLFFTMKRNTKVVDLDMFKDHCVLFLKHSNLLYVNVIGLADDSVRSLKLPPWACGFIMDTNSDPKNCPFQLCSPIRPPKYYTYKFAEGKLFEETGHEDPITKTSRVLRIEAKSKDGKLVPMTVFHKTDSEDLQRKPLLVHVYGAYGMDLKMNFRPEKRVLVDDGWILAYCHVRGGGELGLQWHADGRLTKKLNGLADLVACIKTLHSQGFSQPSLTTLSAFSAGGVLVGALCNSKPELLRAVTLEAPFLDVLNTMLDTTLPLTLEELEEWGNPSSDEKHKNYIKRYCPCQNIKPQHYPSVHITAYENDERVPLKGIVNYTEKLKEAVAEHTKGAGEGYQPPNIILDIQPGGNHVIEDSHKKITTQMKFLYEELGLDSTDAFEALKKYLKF

inhibition, active:
CCN1/C(=C\c2ccc3ccccc3[n+]2CC)Sc2cc(C)ccc21 50%

inhibition, inactive:
CC(C)Nc1ccc(Nc2ccnc3cc4ccccc4cc23)cc1 -11%, COc1ccc(C=NNc2cc(C)nc3ccc(OC)cc23)c(OC)c1 6%, C#CCOCCOCCOCCNc1nc(N2CCN(C(=O)CCCCCCCCCCNC(=O)Cn3cc(CCCCCN)nn3)CC2)nc(N2CCN(C(=O)CCCCCCCCCCNC(=O)[C@H](CO)n3cc(CCCCCN)nn3)CC2)n1 -38%, COc1ccc(C2CC(c3cccc(OC)c3)n3nc(N)nc3N2)cc1 (centres undefined) -18%, COCCCNC(=O)/C(C#N)=C/c1c(N2CCN(c3ccc(OC)cc3)CC2)nc2c(C)cccn2c1=O -39%, c1cncc(N=c2scc(-c3cccc4ccccc34)n2CCCn2ccnc2)c1 -95%, COc1ccc2nc(C)cc(NN=Cc3cccc(OC)c3O)c2c1 -23%, c1ccc2c(NCCc3c[nH]c4ccccc34)c3ccccc3nc2c1 -49%, Cc1cccn2c(=O)c3cc(C(=O)NCCc4ccccc4)c(=N)n(CCCn4ccnc4)c3nc12 -33%, Cc1ccccc1-c1ccc(Nc2ccc(N3CCOCC3)cc2)nn1 12%, O=C(C1=C[C@@H](c2ccc(Br)cc2)C[C@@H](OCc2ccc(CO)cc2)O1)N1CCOCC1 -26%, Cc1cc(C)c2nc(C)cc(NN=Cc3ccc(O)cc3)c2c1 -1%, COc1ccc(C(CCNCc2ccc(N(C)C)cc2)c2ccccc2)cc1 (centres undefined) -124%
